Data published in PubChem BioAssay (NCI).
Where “and” joins values, the source holds several entries; their conditions need not be identical. Equal entries are not always repeated. This is part of a sample that, as a whole, favours compounds with a hit. Of some 79,000 tested, about 15% had one in any assay. The source holds several records for some structures; these can differ, active in one and inactive in another. Calls of active or inactive are those of the source. No stated cut-off is given here; in the data, active means growth inhibition above about 70%; inactive means the rest.

Tests used:
[1] = NCI Yeast Anticancer Drug Screen. Data for the wt1 strain (AID 149);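 further: 0% = growth of vehicle-treated wt1 cultures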; conditions: S. cerevisiae wt1 strain (SPY 50644) growth inhibition, stronger effect = higher value
Procedure, shortened: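 Compounds are added to wt1 yeast cultures. Growth is then measured. Inhibition is expressed relative to vehicle-treated controls.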

[2] = NCI Yeast Anticancer Drug Screen. Data for the rad50 strain (AID 155);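 further: 0% = growth of vehicle-only cultures of the same strain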; conditions: S. cerevisiae rad50 strain growth inhibition, stronger effect = higher value
Procedure, shortened: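 Inhibition values express reduced yeast growth in compound-treated cultures relative to vehicle-treated controls.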

[3] = NCI Yeast Anticancer Drug Screen. Data for the mec2-1 strain (AID 157); conditions: S. cerevisiae mec2-1 strain, stronger effect = higher value
Procedure, shortened: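 Growth inhibition is read against vehicle-treated controls after compound exposure of the mec2-1 yeast strain, which is defective in DNA damage repair or cell cycle control.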

[4] = NCI Yeast Anticancer Drug Screen. Data for the rad14 strain (AID 159);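 further: 0% = growth of vehicle-treated control cultures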; conditions: S. cerevisiae rad14 strain growth inhibition, stronger effect = higher value
Procedure, shortened: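 A mutant yeast strain defective in DNA damage repair is treated with compound; inhibition of its growth is scored against untreated, vehicle-exposed cultures.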

[5] = NCI Yeast Anticancer Drug Screen. Data for the sgs1 mgt1 strain (AID 161);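 further: 0% = growth of cultures given vehicle only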; conditions: S. cerevisiae sgs1 mgt1 strain, stronger effect = higher value
Procedure, shortened: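 Compounds are added to genetically altered yeast, and growth is compared with cultures given vehicle alone to give percent inhibition.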

[6] = NCI Yeast Anticancer Drug Screen. Data for the CLN2oe strain (AID 163);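 further: 0% = growth of vehicle-only control cultures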; conditions: S. cerevisiae CLN2oe strain, stronger effect = higher value
Procedure, shortened: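 Compound-treated yeast; growth vs vehicle ctrl = % inhibition. Genetically altered strain (cell-cycle control).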

[7] = NCI Yeast Anticancer Drug Screen. Data for the cln2 rad14 strain (AID 165);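 further: 0% = growth equal to vehicle treated cultures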; conditions: S. cerevisiae cln2 rad14 strain, stronger effect = higher value
Procedure, shortened: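 Growth inhibition, relative to vehicle-treated controls, is the read-out. The test organism is a yeast strain with defined genetic alterations, cln2 rad14.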

[8] = NCI Yeast Anticancer Drug Screen. Data for the bub3 strain (AID 167); conditions: S. cerevisiae bub3 mutant strain, stronger effect = higher value
Procedure, shortened: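 Steps: expose the mutant yeast strain to compound; grow alongside vehicle-treated cultures; measure growth; express inhibition against the vehicle cultures.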

[9] = NCI Yeast Anticancer Drug Screen. Data for the wt2 strain (AID 169);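 further: 0% = growth of vehicle-treated yeast cultures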; conditions: S. cerevisiae wt2 strain growth inhibition, stronger effect = higher value
Procedure, shortened: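 Compound exposure of yeast; growth compared with vehicle controls; inhibition reported.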

[10] = NCI Yeast Anticancer Drug Screen. Data for the mlh1 strain (AID 171);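 further: 0% = growth of vehicle-treated control cultures of the same strain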; conditions: S. cerevisiae mlh1 strain growth inhibition, stronger effect = higher value
Procedure, shortened: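 Compounds are applied to a genetically altered yeast strain, and its growth is compared with that of vehicle-treated cultures to give percent inhibition.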

[11] = NCI Yeast Anticancer Drug Screen. Data for the sgs1 strain (AID 173);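 further: 0% = growth of vehicle-only control cultures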; conditions: S. cerevisiae sgs1 mutant, stronger effect = higher value
Procedure, shortened: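 Compounds applied to genetically altered yeast; growth compared with vehicle-treated cultures to give % inhibition.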

[12] = NCI Yeast Anticancer Drug Screen. Data for the mlh1 rad18 strain (AID 175); conditions: S. cerevisiae mlh1 rad18 strain growth inhibition, stronger effect = higher value
Procedure, shortened: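 Cells of a genetically altered yeast strain, deficient in DNA damage repair, were treated with compound. Their growth was then compared with that of vehicle-treated cultures to give inhibition.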

[13] = NCI Yeast Anticancer Drug Screen. Data for the rad18 strain (AID 177); conditions: S. cerevisiae rad18 mutant growth inhibition, stronger effect = higher value
Procedure, shortened: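 Compounds are applied to a repair-deficient yeast strain, and growth is compared with that of vehicle-treated cultures to give percent inhibition.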

[14] = NCI Yeast Anticancer Drug Screen. Data for the rad50EPP+ strain (AID 151);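 further: 0% = growth of vehicle-treated control cultures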; conditions: S. cerevisiae rad50 mutant strain, stronger effect = higher value
Procedure, shortened: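 rad50EPP+ yeast treated with test compounds. Readout: growth vs vehicle control.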

[15] = at 5.0 µM (retest, dose inferred, filed as 0.5)
[16] = at 50.0 µM (retest, dose inferred, filed as 5.0)

Oc1ccc(Cc2nccc3cc(O)c(O)cc23)cc1O
growth inhibition ([1]; at 1.2 µM): -9% (inactive)
growth inhibition ([1]; at 3.7 µM): 2% (inactive)
growth inhibition ([1]; at 11.0 µM): 3% (inactive)
growth inhibition ([1]; at 33.0 µM): 19% (inactive)
growth inhibition ([1]; at 100.0 µM): 66% (inactive)
growth inhibition ([2]; at 1.2 µM): 3% (inactive)
growth inhibition ([2]; at 3.7 µM): -6% (inactive)
growth inhibition [2, 15]: 47% (inactive)
growth inhibition ([2]; at 11.0 µM): 7% (inactive)
growth inhibition ([2]; at 33.0 µM): 11% (inactive)
growth inhibition [2, 16]: 66% (inactive)
growth inhibition ([2]; at 50.0 µM): 48.9% (inactive)
growth inhibition ([2]; at 100.0 µM): 28% (inactive)
growth inhibition ([3]; at 1.2 µM): 21% (inactive)
growth inhibition ([3]; at 3.7 µM): 28% (inactive)
growth inhibition [3, 15]: 46% (inactive)
growth inhibition ([3]; at 11.0 µM): 33% (inactive)
growth inhibition ([3]; at 33.0 µM): 47% (inactive)
growth inhibition [3, 16]: 73% (active)
growth inhibition ([3]; at 50.0 µM): -25.4% (inactive)
growth inhibition ([3]; at 100.0 µM): 77% (active)
growth inhibition ([4]; at 1.2 µM): 0% (inactive)
growth inhibition ([4]; at 3.7 µM): 14% (inactive)
growth inhibition ([4]; at 11.0 µM): 10% (inactive)
growth inhibition ([4]; at 33.0 µM): 22% (inactive)
growth inhibition ([4]; at 100.0 µM): 51% (inactive)
growth inhibition [5, 15]: -1% (inactive)
growth inhibition [5, 16]: 35% (inactive)
growth inhibition ([5]; at 50.0 µM): 16.4% (inactive)
growth inhibition ([6]; at 1.2 µM): 14% (inactive)
growth inhibition ([6]; at 3.7 µM): 11% (inactive)
growth inhibition ([6]; at 11.0 µM): 24% (inactive)
growth inhibition ([6]; at 33.0 µM): 27% (inactive)
growth inhibition ([6]; at 100.0 µM): 55% (inactive)
growth inhibition [7, 15]: 43% (inactive)
growth inhibition [7, 16]: 63% (inactive)
growth inhibition ([7]; at 50.0 µM): -42.5% (inactive)
growth inhibition ([8]; at 1.2 µM): 34% (inactive)
growth inhibition ([8]; at 3.7 µM): 46% (inactive)
growth inhibition [8, 15]: 20% (inactive)
growth inhibition ([8]; at 11.0 µM): 57% (inactive)
growth inhibition ([8]; at 33.0 µM): 68% (inactive)
growth inhibition [8, 16]: 59% (inactive)
growth inhibition ([8]; at 50.0 µM): 28.6% (inactive)
growth inhibition ([8]; at 100.0 µM): 79% (active)
growth inhibition ([9]; at 1.2 µM): -9% (inactive)
growth inhibition ([9]; at 3.7 µM): 16% (inactive)
growth inhibition ([9]; at 11.0 µM): 31% (inactive)
growth inhibition ([9]; at 33.0 µM): 41% (inactive)
growth inhibition ([9]; at 100.0 µM): 70% (active)
growth inhibition ([10]; at 1.2 µM): -2% (inactive)
growth inhibition ([10]; at 3.7 µM): 11% (inactive)
growth inhibition ([10]; at 11.0 µM): 18% (inactive)
growth inhibition ([10]; at 33.0 µM): 32% (inactive)
growth inhibition ([10]; at 100.0 µM): 65% (inactive)
growth inhibition ([11]; at 1.2 µM): 40% (inactive)
growth inhibition ([11]; at 3.7 µM): 37% (inactive)
growth inhibition ([11]; at 11.0 µM): 42% (inactive)
growth inhibition ([11]; at 33.0 µM): 52% (inactive)
growth inhibition ([11]; at 100.0 µM): 73% (active)
growth inhibition [12, 15]: 33% (inactive)
growth inhibition [12, 16]: 66% (inactive)
growth inhibition ([12]; at 50.0 µM): 53.1% (inactive)
growth inhibition ([13]; at 1.2 µM): -10% (inactive)
growth inhibition ([13]; at 3.7 µM): 4% (inactive)
growth inhibition ([13]; at 11.0 µM): 14% (inactive)
growth inhibition ([13]; at 33.0 µM): 5% (inactive)
growth inhibition ([13]; at 100.0 µM): 14% (inactive)

Cc1[nH]nc(C(F)(F)F)c1N=NN(C)C
growth inhibition ([14]; at 1.2 µM): 3% (inactive)
growth inhibition ([14]; at 3.7 µM): 35% (inactive)
growth inhibition ([14]; at 11.0 µM): 73% (active)
growth inhibition ([14]; at 33.0 µM): 96% (active)
growth inhibition ([14]; at 100.0 µM): 98% (active)
growth inhibition ([2]; at 1.2 µM): 10% (inactive)
growth inhibition ([2]; at 3.7 µM): 51% (inactive)
growth inhibition [2, 15]: 91% (active)
growth inhibition ([2]; at 11.0 µM): 87% (active)
growth inhibition ([2]; at 33.0 µM): 99% (active)
growth inhibition [2, 16]: 97% (active)
growth inhibition ([2]; at 50.0 µM): 99.3% (active)
growth inhibition ([2]; at 100.0 µM): 98% (active)
growth inhibition ([3]; at 1.2 µM): 2% (inactive)
growth inhibition ([3]; at 3.7 µM): 32% (inactive)
growth inhibition [3, 15]: 96% (active)
growth inhibition ([3]; at 11.0 µM): 61% (inactive)
growth inhibition ([3]; at 33.0 µM): 99% (active)
growth inhibition [3, 16]: 99% (active)
growth inhibition ([3]; at 50.0 µM): 99.7% (active)
growth inhibition ([3]; at 100.0 µM): 98% (active)
growth inhibition ([4]; at 1.2 µM): 2% (inactive)
growth inhibition ([4]; at 3.7 µM): 10% (inactive)
growth inhibition ([4]; at 11.0 µM): 54% (inactive)
growth inhibition ([4]; at 33.0 µM): 99% (active)
growth inhibition ([4]; at 100.0 µM): 99% (active)
growth inhibition [5, 15]: 78% (active)
growth inhibition [5, 16]: 98% (active)
growth inhibition ([5]; at 50.0 µM): 45% (inactive)
growth inhibition ([6]; at 1.2 µM): -1% (inactive)
growth inhibition ([6]; at 3.7 µM): 8% (inactive)
growth inhibition ([6]; at 11.0 µM): 51% (inactive)
growth inhibition ([6]; at 33.0 µM): 99% (active)
growth inhibition ([6]; at 100.0 µM): 99% (active)
growth inhibition [7, 15]: 81% (active)
growth inhibition [7, 16]: 99% (active)
growth inhibition ([7]; at 50.0 µM): 99.1% (active)
growth inhibition ([8]; at 1.2 µM): -10% (inactive)
growth inhibition ([8]; at 3.7 µM): -8% (inactive)
growth inhibition [8, 15]: 30% (inactive)
growth inhibition ([8]; at 11.0 µM): 45% (inactive)
growth inhibition ([8]; at 33.0 µM): 98% (active)
growth inhibition [8, 16]: 98% (active)
growth inhibition ([8]; at 50.0 µM): 99.5% (active)
growth inhibition ([8]; at 100.0 µM): 98% (active)
growth inhibition ([9]; at 1.2 µM): -1% (inactive)
growth inhibition ([9]; at 3.7 µM): 49% (inactive)
growth inhibition ([9]; at 11.0 µM): 51% (inactive)
growth inhibition ([9]; at 33.0 µM): 99% (active)
growth inhibition ([9]; at 100.0 µM): 99% (active)
growth inhibition ([10]; at 1.2 µM): 4% (inactive)
growth inhibition ([10]; at 3.7 µM): 48% (inactive)
growth inhibition ([10]; at 11.0 µM): 52% (inactive)
growth inhibition ([10]; at 33.0 µM): 99% (active)
growth inhibition ([10]; at 100.0 µM): 99% (active)
growth inhibition ([11]; at 1.2 µM): 12% (inactive)
growth inhibition ([11]; at 3.7 µM): 48% (inactive)
growth inhibition ([11]; at 11.0 µM): 75% (active)
growth inhibition ([11]; at 33.0 µM): 99% (active)
growth inhibition ([11]; at 100.0 µM): 99% (active)
growth inhibition [12, 15]: 25% (inactive)
growth inhibition [12, 16]: 98% (active)
growth inhibition ([12]; at 50.0 µM): 91.1% (active)
growth inhibition ([13]; at 1.2 µM): 10% (inactive)
growth inhibition ([13]; at 3.7 µM): 47% (inactive)
growth inhibition ([13]; at 11.0 µM): 79% (active)
growth inhibition ([13]; at 33.0 µM): 99% (active)
growth inhibition ([13]; at 100.0 µM): 99% (active)

CCCCCCCCCCCC[N+](C)(C)Cc1ccccc1 (tested in a mixture with another compound)
growth inhibition [2, 15]: 79% (active) and 69% (inactive) and 58% (inactive)
growth inhibition [2, 16]: 99% (active)
growth inhibition ([2]; at 50.0 µM): 98% (active) and 99.6% (active) and 97.7% (active)
growth inhibition [3, 15]: 79% (active) and 55% (inactive) and 44% (inactive)
growth inhibition [3, 16]: 100% (active)
growth inhibition ([3]; at 50.0 µM): 99.7% (active) and 99.8% (active) and 86.8% (active)
growth inhibition [5, 15]: 93% (active) and 95% (active) and 89% (active)
growth inhibition [5, 16]: 100% (active) and 99% (active)
growth inhibition ([5]; at 50.0 µM): 99.7% (active) and 99.8% (active) and 99.5% (active)
growth inhibition [7, 15]: 66% (inactive) and 58% (inactive) and 61% (inactive)
growth inhibition [7, 16]: 99% (active)
growth inhibition ([7]; at 50.0 µM): 98.5% (active) and 97.3% (active) and 96% (active)
growth inhibition [8, 15]: 93% (active) and 76% (active)
growth inhibition [8, 16]: 100% (active) and 99% (active)
growth inhibition ([8]; at 50.0 µM): 99.8% (active) and 99.3% (active) and 98.3% (active)
growth inhibition [12, 15]: 94% (active) and 74% (active) and 78% (active)
growth inhibition [12, 16]: 100% (active)
growth inhibition ([12]; at 50.0 µM): 99.5% (active) and 98.9% (active)
